Source: PubChem BioAssay AID1159580 (chemical genetic matrix, 2015)
“And” between values parts separate entries of the source, which are not always exact repeats. Identical values can stand only once. Out of some 5,500 compounds screened, about 2,000 (36%) were called active. Not shown: some 18% with an inconclusive outcome. Rule as the data show it: active = normalized growth mostly below about 0.91 (no sharp cut-off); inconclusive = no clear call, values can overlap the other calls; inactive = mostly above about 0.92. The list shows a part of the results.

Assay: chemical genetic growth profiling, strain panel (AID 1159580);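 also: tested at 20 µM; growth read once vehicle control cultures reached saturation at 30 °C; 1 = growth at the plate median or of vehicle wells; lower values mean less growth of the strain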
Settings: S. cerevisiae deletion strains, growth OD

Measured: normalized growth

CN(C)CCCN1c2ccccc2Sc2ccc(Cl)cc21
active: locus YAL021C, strain ccr4, stronger effect = lower value 0.0773 | locus YAL026C, strain drs2, stronger effect = lower value 0.0621 | locus YAL030W, strain snc1, stronger effect = lower value 0.0722 | locus YBL061C, strain skt5, stronger effect = lower value 0.0759 | locus YBR009C, strain hhf1, stronger effect = lower value 0.0662 | locus YBR021W, strain FUR4, stronger effect = lower value 0.612 | locus YBR023C, strain chs3, stronger effect = lower value 0.0864 | locus YBR171W, strain sec66, stronger effect = lower value 0.351 | locus YBR231C, strain swc5, stronger effect = lower value 0.0709 | locus YBR279W, strain paf1, stronger effect = lower value 0.165 | locus YCL011C, strain gbp2, stronger effect = lower value 0.068 | locus YCL016C, strain dcc1, stronger effect = lower value 0.165 | locus YCL069W, strain vba3, stronger effect = lower value 0.131 | locus YCR088W, strain abp1, stronger effect = lower value 0.0794 | locus YDL035C, strain GPR1, stronger effect = lower value 0.853 | locus YDL040C, strain nat1, stronger effect = lower value 0.14 | locus YDR001C, strain nth1, stronger effect = lower value 0.119 | locus YDR069C, strain doa4, stronger effect = lower value 0.0779 | locus YDR159W, strain sac3, stronger effect = lower value 0.274 | locus YDR162C, strain NBP2, stronger effect = lower value 0.599 | locus YDR195W, strain ref2 0.155 | locus YDR297W, strain sur2, stronger effect = lower value 0.0894 | locus YDR334W, strain swr1, stronger effect = lower value 0.0746 | locus YDR335W, strain msn5, stronger effect = lower value 0.158 | locus YDR392W, strain spt3, stronger effect = lower value 0.351 | locus YEL003W, strain gim4, stronger effect = lower value 0.0681 | locus YEL037C, strain rad23, stronger effect = lower value 0.0964 | locus YEL061C, strain CIN8 (second series), stronger effect = lower value 0.4 | locus YER015W, strain faa2, stronger effect = lower value 0.111 | locus YER016W, strain bim1, stronger effect = lower value 0.102 | locus YFR010W, strain ubp6, stronger effect = lower value 0.111 | locus YGL167C, strain pmr1, stronger effect = lower value 0.562 | locus YGL173C, strain kem1, stronger effect = lower value 0.501 | locus YGL227W, strain vid30, stronger effect = lower value 0.103 | locus YGL253W, strain hxk2, stronger effect = lower value 0.0994 | locus YHR013C, strain ard1, stronger effect = lower value 0.513 | locus YHR027C, strain rpn1, stronger effect = lower value 0.082 | locus YHR142W, strain chs7, stronger effect = lower value 0.116 | locus YJL092W, strain hpr5, stronger effect = lower value 0.0961 | locus YJL095W, strain BCK1 (second series), stronger effect = lower value 0.0651 | locus YJL115W, strain asf1, stronger effect = lower value 0.183 | locus YJL129C, strain trk1, stronger effect = lower value 0.159 | locus YJL154C, strain vps35, stronger effect = lower value 0.0684 | locus YJL164C, strain tpk1, stronger effect = lower value 0.0728 | locus YJL166W, strain qcr8, stronger effect = lower value 0.0785 | locus YKL160W, strain elf1, stronger effect = lower value 0.229 | locus YKR026C, strain gcn3, stronger effect = lower value 0.151 | locus YKR091W, strain srl3, stronger effect = lower value 0.0828 | locus YLL001W, strain dnm1, stronger effect = lower value 0.11 | locus YLL026W, stronger effect = lower value 0.0697 | locus YLL041C, strain sdh2, stronger effect = lower value 0.0922 | locus YLR027C, strain aat2, stronger effect = lower value 0.0702 | locus YLR039C, strain RIC1, stronger effect = lower value 1.67 [resistant] | locus YLR221C, strain rsa3, stronger effect = lower value 0.11 | locus YLR258W, strain gsy2, stronger effect = lower value 0.0787 | locus YLR262C, strain YPT6 (second series), stronger effect = lower value 0.165 | locus YLR262C, strain YPT6, stronger effect = lower value 1.54 [resistant] | locus YLR320W, strain mms22, stronger effect = lower value 0.181 | locus YLR342W, strain FKS1 (second series), stronger effect = lower value 0.746 | locus YLR342W, strain FKS1, stronger effect = lower value 0.0779 | locus YLR357W, strain rsc2, stronger effect = lower value 0.18 | locus YLR370C, strain arc18, stronger effect = lower value 0.067 | locus YLR384C, strain iki3, stronger effect = lower value 0.102 | locus YLR418C, strain cdc73, stronger effect = lower value 0.804 | locus YML120C, strain ndi1, stronger effect = lower value 0.082 | locus YMR058W, strain fet3, stronger effect = lower value 0.0939 | locus YMR125W, strain sto1, stronger effect = lower value 0.0861 | locus YMR129W, stronger effect = lower value 0.0771 | locus YMR205C, strain PFK2, stronger effect = lower value 0.719 | locus YMR231W, strain pep5, stronger effect = lower value 0.0725 | locus YNL071W, strain lat1, stronger effect = lower value 0.218 | locus YNL153C, strain GIM3, stronger effect = lower value 0.86 and 0.732 | locus YNL209W, strain ssb2, stronger effect = lower value 0.101 | locus YNL248C, strain rpa49, stronger effect = lower value 0.461 | locus YNR049C, strain mso1, stronger effect = lower value 0.0933 | locus YOR001W, strain rrp6, stronger effect = lower value 0.143 | locus YOR070C, strain gyp1, stronger effect = lower value 0.0696 | locus YOR080W, strain dia2, stronger effect = lower value 0.18 | locus YOR083W, strain WHI5, stronger effect = lower value 0.0877 | locus YOR106W, strain vam3, stronger effect = lower value 0.0702 | locus YOR265W, strain rbl2, stronger effect = lower value 0.0766 | locus YOR270C, strain vph1, stronger effect = lower value 0.331 | locus YOR290C, strain snf2, stronger effect = lower value 0.122 | locus YPL051W, strain arl3, stronger effect = lower value 0.229 | locus YPL078C, strain atp4, stronger effect = lower value 0.586 | locus YPL106C, strain sse1, stronger effect = lower value 0.109 | locus YPL240C, strain hsp82, stronger effect = lower value 0.0839
inactive: locus YAL040C, strain CLN3, stronger effect = lower value 0.992 | locus YBR229C, strain ROT2, stronger effect = lower value 1.01 | locus YCL029C, strain bik1, stronger effect = lower value 1.03 | locus YDL005C, strain med2, stronger effect = lower value 1.01 | locus YDL074C, strain BRE1, stronger effect = lower value 0.87 | locus YDL101C, strain DUN1, stronger effect = lower value 0.992 | locus YDL185W, strain tfp1, stronger effect = lower value 1.01 | locus YDL192W, strain arf1, stronger effect = lower value 1.01 | locus YDR101C, strain arx1, stronger effect = lower value 0.98 | locus YDR137W, strain rgp1, stronger effect = lower value 0.903 | locus YDR318W, strain mcm21, stronger effect = lower value 0.999 | locus YDR363W, strain ESC2, stronger effect = lower value 0.953 | locus YDR388W, stronger effect = lower value 0.98 | locus YDR502C, strain sam2, stronger effect = lower value 0.974 | locus YEL061C, strain CIN8, stronger effect = lower value 0.983 | locus YER002W, strain NOP16, stronger effect = lower value 0.972 | locus YER110C, stronger effect = lower value 1.04 | locus YER111C, strain swi4, stronger effect = lower value 0.977 | locus YER155C, strain BEM2 (second series), stronger effect = lower value 1.12 | locus YER155C, strain BEM2, stronger effect = lower value 1.02 | locus YER167W, strain BCK2, stronger effect = lower value 1.01 | locus YGL078C, strain dbp3, stronger effect = lower value 1.01 | locus YGL086W, strain mad1, stronger effect = lower value 0.936 | locus YGL240W, strain doc1, stronger effect = lower value 0.92 | locus YGL248W, strain PDE1, stronger effect = lower value 0.994 | locus YGR078C, strain PAC10, stronger effect = lower value 0.889 and 0.997 | locus YGR135W, strain pre9, stronger effect = lower value 0.913 | locus YGR252W, strain gcn5, stronger effect = lower value 0.78 | locus YHR030C, strain SLT2, stronger effect = lower value 0.948 and 0.983 | locus YHR079C, strain IRE1 (second series), stronger effect = lower value 1.01 | locus YHR079C, strain IRE1, stronger effect = lower value 0.984 | locus YHR094C, strain hxt1, stronger effect = lower value 1 | locus YHR129C, strain ARP1, stronger effect = lower value 1 | locus YHR200W, strain rpn10, stronger effect = lower value 1.01 | locus YIL066C, strain RNR3, stronger effect = lower value 0.936 | locus YIL073C, strain SPO22, stronger effect = lower value 0.979 | locus YIL125W, strain kgd1, stronger effect = lower value 1 | locus YIR030C, strain dcg1, stronger effect = lower value 1.02 | locus YJL134W, strain LCB3, stronger effect = lower value 0.998 | locus YJL168C, strain set2, stronger effect = lower value 1.01 | locus YJL187C, strain SWE1 (second series), stronger effect = lower value 0.949 | locus YJR043C, strain POL32, stronger effect = lower value 1.02 | locus YJR066W, strain TOR1, stronger effect = lower value 0.974 | locus YJR075W, strain HOC1, stronger effect = lower value 0.933 | locus YKL009W, strain mrt4, stronger effect = lower value 1.02 | locus YKL068W, stronger effect = lower value 1.01 | locus YKL085W, strain MDH1 (second series), stronger effect = lower value 0.975 | locus YKL085W, strain MDH1, stronger effect = lower value 0.975 | locus YKL190W, strain CNB1, stronger effect = lower value 0.949 | locus YKR001C, strain vps1, stronger effect = lower value 0.919 | locus YLR058C, strain SHM2, stronger effect = lower value 0.986 | locus YLR102C, strain apc9, stronger effect = lower value 1 | locus YLR113W, strain HOG1, stronger effect = lower value 0.982 | locus YLR268W, strain sec22, stronger effect = lower value 1.01 | locus YLR330W, strain CHS5, stronger effect = lower value 1 | locus YLR371W, strain rom2, stronger effect = lower value 1.01 | locus YML016C, strain PPZ1, stronger effect = lower value 1 | locus YML032C, strain rad52, stronger effect = lower value 0.964 | locus YML124C, strain tub3, stronger effect = lower value 1.01 | locus YMR078C, strain ctf18, stronger effect = lower value 1.01 | locus YMR223W, strain ubp8, stronger effect = lower value 0.958 | locus YMR263W, strain SAP30, stronger effect = lower value 0.955 | locus YMR307W, strain GAS1, stronger effect = lower value 1.02 | locus YNL067W, strain RPL9B, stronger effect = lower value 0.993 | locus YNL175C, strain NOP13, stronger effect = lower value 0.967 | locus YNL183C, strain NPR1, stronger effect = lower value 0.917 | locus YNL197C, strain WHI3, stronger effect = lower value 0.98 | locus YNL224C, strain SQS1, stronger effect = lower value 0.984 | locus YNL233W, strain BNI4, stronger effect = lower value 0.937 | locus YNL250W, strain rad50, stronger effect = lower value 1.02 | locus YNL271C, strain bni1, stronger effect = lower value 1.01 | locus YNL298W, strain CLA4, stronger effect = lower value 1.02 | locus YNL307C, strain MCK1, stronger effect = lower value 1.01 | locus YNL322C, strain KRE1 (second series), stronger effect = lower value 1.07 | locus YNL322C, strain KRE1, stronger effect = lower value 0.974 | locus YNR052C, strain pop2, stronger effect = lower value 0.94 | locus YOL006C, strain TOP1, stronger effect = lower value 0.733 | locus YOL012C, strain htz1 0.856 | locus YOL147C, strain pex11, stronger effect = lower value 1.02 | locus YOR061W, strain CKA2, stronger effect = lower value 0.948 | locus YOR069W, strain VPS5, stronger effect = lower value 1 | locus YOR083W, strain WHI5 (second series), stronger effect = lower value 0.935 | locus YOR136W, strain idh2, stronger effect = lower value 1.03 | locus YOR144C, strain elg1, stronger effect = lower value 1.01 | locus YOR184W, strain ser1, stronger effect = lower value 1.04 | locus YOR231W, strain MKK1, stronger effect = lower value 0.986 | locus YOR316C, strain cot1, stronger effect = lower value 1 | locus YPL241C, strain CIN2, stronger effect = lower value 0.988 and 0.985 | locus YPL256C, strain CLN2, stronger effect = lower value 0.97 | locus YPR119W, strain clb2, stronger effect = lower value 1.01 | locus YPR141C, strain kar3, stronger effect = lower value 1.02 | locus YPR163C, strain tif3, stronger effect = lower value 0.988 | locus YPR167C, strain met16, stronger effect = lower value 1.02 | strain wtn01, stronger effect = lower value 0.969
0.739 (active) and 0.979 (inactive): locus YJL095W, strain BCK1, stronger effect = lower value
